Potency and outcome data for 7 compounds are collected here from PubChem BioAssay (Tox21).

Each structure is given as a SMILES string. Results filed as inconclusive are left out. Calls of active or inactive are those of the source. Unless noted, calls follow the shape of the dose curve; as a rule, active = well fitted curve in the direction sought with a large enough effect in the repeat runs; inconclusive = weak or mixed curves; inactive = no such curve, though single readings can be large; an effect the other way counts as inactive or inconclusive.

The nature of assay [1]: qHTS assay to identify small molecule antagonists of the thyroid receptor (TR) signaling pathway - cell viability counter screen (AID 743064). Also: nearly all actives have a fitted effect of over 50% in size. The method, boiled down:
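GH3.TRE-Luc rat pituitary cells dosed after 4 hr plating, co-stimulated with T3 at 1 nM final, incubated 23.5 h at 37 C. Viability measured in the same wells by CellTiter-Fluor fluorescence after 30 min further at 37 C.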
(In general: Quantitative high-throughput screening tests each substance at several concentrations.)

The nature of assay [2]: qHTS assay to identify small molecule antagonists of the thyroid receptor (TR) signaling pathway (AID 743065). Also: series mostly up to about 70 µM; nearly all actives have a fitted effect of over 55% in size. The method, boiled down:
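GH3.TRE-Luc rat pituitary cells (two TREs driving luciferase) were dosed with compound, then stimulated with 1 nM T3 (final) for 23.5 h at 37 C. ONE-Glo luminescence was the read-out, with CellTiter-Fluor fluorescence as the cytotoxicity counter-screen.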

For assay [3], the system named is thyroid hormone receptor (rat, GH3 cells). Briefly: qHTS assay to identify small molecule agonists of the thyroid receptor (TR) signaling pathway (AID 743066; calls by dose curve).
Assay [4] has as its target Estrogen receptor (Homo sapiens) (UniProt P03372). Kind of assay: qHTS assay to identify small molecule antagonists of the estrogen receptor alpha (ER-alpha) signaling pathway (AID 743069; active = well fitted curve in the direction sought with a large enough effect in the signal ratio in the repeat runs, not every such curve was filed as active; the % refers to the signal ratio). The method, boiled down: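 Beta-lactamase FRET fluorescence is read after 2 hr at room temperature with LiveBLAzer B/G substrate. Before that, ER-alpha-bla HEK293 cells sit 4 hr after plating, then receive compound plus 17beta-estradiol and incubate 18 hr at 37C.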

Assay [5] in a line: qHTS assay to identify small molecule antagonists of the estrogen receptor alpha (ER-alpha) signaling pathway - cell viability counter screen (AID 743074; calls by dose curve;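 also: HEK293 cells carrying ER-alpha-UAS-bla reporter stimulated with 17beta-estradiol; nearly all actives have a fitted effect of over 45% in size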).
The target in assay [6] is Estrogen receptor (Homo sapiens) (UniProt P03372). Briefly: qHTS assay to identify small molecule agonists of the estrogen receptor alpha (ER-alpha) signaling pathway (AID 743075; calls by dose curve;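 also: HEK293 GripTite cells with ER-alpha and UAS-driven beta-lactamase reporter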).
Assay [7] has the same target. Kind of assay: qHTS assay to identify small molecule agonists of the estrogen receptor alpha (ER-alpha) signaling pathway using the BG1 cell line (AID 743079). Also: nearly all actives have a fitted effect of over 20% in size.
Assay [8] in a line: qHTS assay to identify small molecule antagonists of the estrogen receptor alpha (ER-alpha) signaling pathway using the BG1 cell line (AID 743080; calls by dose curve;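 also: BG1 cells stimulated with 17beta-estradiol alongside compound; series mostly up to about 70 µM; nearly all actives have a fitted effect of over 25% in size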). The method, boiled down:
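Luminescence from a 4×ERE-luciferase reporter in BG1-Luc-4E2 cells served as read-out. Cells, pre-cultured 5 days in stripped-serum phenol-red-free medium, were exposed to compound with 17beta-estradiol co-stimulation for 21.5 h at 37 C.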

Assay [9] is described as follows: qHTS assay to identify small molecule antagonists of the estrogen receptor alpha (ER-alpha) signaling pathway using the BG1 cell line - cell viability counter screen (AID 743081).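 Also: compound given together with 17beta-estradiol as the ER stimulus; series mostly up to about 70 µM; nearly all actives have a fitted effect of over 45% in size.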
A further assay deals with Aromatase (Homo sapiens) (UniProt P11511). Kind of assay: qHTS assay to identify aromatase inhibitors (AID 743083). Also: series mostly up to about 70 µM; nearly all actives have a fitted effect of over 55% in size.
A short description of assay [10]: qHTS assay to identify aromatase inhibitors - cell viability counter screen (AID 743084).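 Also: cells stimulated with testosterone during compound exposure; nearly all actives have a fitted effect of over 55% in size.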
Assay [11] addresses Aryl hydrocarbon receptor (Homo sapiens) (UniProt P35869). Briefly: qHTS assay to identify small molecule that activate the aryl hydrocarbon receptor (AhR) signaling pathway (AID 743085). Also: nearly all actives have a fitted effect of over 15% in size. Also: potency is read from the fitted curve at half-maximal effect.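 As to activation: HG2L7.5c1 human HepG2 liver cells with stably integrated DRE-driven firefly reporter; series mostly up to about 70 µM.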 The method, boiled down:
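HepG2 cells stably carrying a 20-DRE firefly luciferase reporter (HG2L7.5c1) treated with compound for 24 hr at 37C. Luciferase read by ONE-Glo luminescence, with CellTiter-Fluor viability read first.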

Assay [12] in a line: qHTS assay to identify small molecule that activate the aryl hydrocarbon receptor (AhR) signaling pathway - cell viability counter screen (AID 743086).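 Also: HepG2 liver cells carrying the AhR DRE luciferase reporter; series mostly up to about 70 µM; nearly all actives have a fitted effect of over 45% in size.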 The method, boiled down: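 HepG2-AhR-luc (HG2L7.5c1) cells, 4000/well, treated 24 h at 37 C with compound; viability measured as CellTiter-Fluor fluorescence after 30 min in the same wells as the luciferase read.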
The target in assay [13] is Peroxisome proliferator-activated receptor gamma (Homo sapiens) (UniProt P37231). Briefly: qHTS assay to identify small molecule agonists of the peroxisome proliferator-activated receptor gamma (PPARg) signaling pathway (AID 743094; active = well fitted activation curve with a large enough effect in the signal ratio in the repeat runs, not every such curve was filed as active; the % refers to the signal ratio). The method, boiled down:
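HEK293H PPARg-bla cells, 5 h settle at 37C/5% CO2; compound (DMSO) 17 h, 37C; B/G FRET substrate 1 h RT; fluorescence intensity read-out. qHTS format.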

For assay [14] the target is unchanged. Kind of assay: qHTS assay to identify small molecule antagonists of the peroxisome proliferator-activated receptor gamma (PPARg) signaling pathway (AID 743191; calls by dose curve; also: series mostly up to about 63 µM; nearly all actives have a fitted effect of over 30% in size). The method, boiled down:
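GeneBLAzer PPARg UAS-bla HEK293H cells, 5 h post-plating, exposed to compounds 17 h at 37C. LiveBLAzer B/G FRET substrate added for 1 h at room temperature; beta-lactamase reporter read by fluorescence intensity.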

A short description of assay [15]: qHTS assay to identify small molecule antagonists of the peroxisome proliferator-activated receptor gamma (PPARg) signaling pathway - cell viability counter screen (AID 743194). Also: nearly all actives have a fitted effect of over 55% in size. The method, boiled down: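 Cytotoxicity counter screen in PPARg-bla HEK293H cells, same wells as reporter assay. Compounds plus 50 nM rosiglitazone (final) for 17 h at 37 C, then viability read by CellTiter-Glo luminescence.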

The nature of assay [16]: qHTS assay for small molecule agonists of the antioxidant response element (ARE) signaling pathway (AID 743202; active = well fitted activation curve with a large enough effect in the signal ratio in the repeat runs, not every such curve was filed as active; the % refers to the signal ratio). The method, boiled down:
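HepG2 ARE-bla reporter line, 2,000 cells/well; 5 h preincubation 37 C/5% CO2; compound (DMSO) 16 h 37 C; B/G FRET substrate 2 h RT; fluorescence intensity.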

Assay [17] in a line: qHTS assay for small molecule agonists of the antioxidant response element (ARE) signaling pathway - cell viability counter screen (AID 743203; calls by dose curve; also: nearly all actives have a fitted effect of over 55% in size). The method, boiled down:
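Luminescence read-out (CellTiter-Glo, 30 min at room temperature) measured cell viability in the same wells as the ARE beta-lactamase reporter. HepG2 ARE-bla cells were treated with compounds for 16 hrs at 37C/5% CO2.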

Assay [18] is described as follows: qHTS assay for small molecule activators of the heat shock response signaling pathway - cell viability counter screen (AID 743209). Also: nearly all actives have a fitted effect of over 50% in size. The method, boiled down: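 HSE-bla HeLa; 1500 cells/well; overnight 37 C, 5% CO2; compound 5 h 37 C; LiveBLAzer B/G substrate 2.5 h RT; CellTiter-Glo 30 min RT; luminescence.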
A short description of assay [19]: qHTS assay for small molecule activators of the heat shock response signaling pathway (AID 743210; active = well fitted activation curve with a large enough effect in the signal ratio in the repeat runs, with a control signal flat, not every such curve was filed as active; the % refers to the signal ratio; also: series mostly up to about 63 µM). The method, boiled down: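 Beta-lactamase reporter read-out: FRET substrate fluorescence after 2.5 h at RT, following 5 h compound treatment at 37 C of HeLa cells carrying HSE-driven bla reporter; quantitative HTS format.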

Aromatase (Homo sapiens), sequence (P11511 whole entry, looked up): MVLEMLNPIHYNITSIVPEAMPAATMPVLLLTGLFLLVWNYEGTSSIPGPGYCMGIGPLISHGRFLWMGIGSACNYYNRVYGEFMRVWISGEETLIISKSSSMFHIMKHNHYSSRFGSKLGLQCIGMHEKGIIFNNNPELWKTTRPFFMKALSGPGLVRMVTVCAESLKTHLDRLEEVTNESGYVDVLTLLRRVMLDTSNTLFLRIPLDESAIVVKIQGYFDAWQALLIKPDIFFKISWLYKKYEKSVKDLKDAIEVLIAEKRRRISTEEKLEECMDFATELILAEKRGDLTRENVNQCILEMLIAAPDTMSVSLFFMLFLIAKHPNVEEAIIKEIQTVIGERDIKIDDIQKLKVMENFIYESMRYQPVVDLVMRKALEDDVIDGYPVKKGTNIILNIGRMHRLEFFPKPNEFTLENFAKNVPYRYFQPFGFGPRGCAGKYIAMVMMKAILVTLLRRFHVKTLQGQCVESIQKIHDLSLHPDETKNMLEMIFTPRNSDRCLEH
Aryl hydrocarbon receptor (Homo sapiens), sequence (P35869 whole entry, looked up): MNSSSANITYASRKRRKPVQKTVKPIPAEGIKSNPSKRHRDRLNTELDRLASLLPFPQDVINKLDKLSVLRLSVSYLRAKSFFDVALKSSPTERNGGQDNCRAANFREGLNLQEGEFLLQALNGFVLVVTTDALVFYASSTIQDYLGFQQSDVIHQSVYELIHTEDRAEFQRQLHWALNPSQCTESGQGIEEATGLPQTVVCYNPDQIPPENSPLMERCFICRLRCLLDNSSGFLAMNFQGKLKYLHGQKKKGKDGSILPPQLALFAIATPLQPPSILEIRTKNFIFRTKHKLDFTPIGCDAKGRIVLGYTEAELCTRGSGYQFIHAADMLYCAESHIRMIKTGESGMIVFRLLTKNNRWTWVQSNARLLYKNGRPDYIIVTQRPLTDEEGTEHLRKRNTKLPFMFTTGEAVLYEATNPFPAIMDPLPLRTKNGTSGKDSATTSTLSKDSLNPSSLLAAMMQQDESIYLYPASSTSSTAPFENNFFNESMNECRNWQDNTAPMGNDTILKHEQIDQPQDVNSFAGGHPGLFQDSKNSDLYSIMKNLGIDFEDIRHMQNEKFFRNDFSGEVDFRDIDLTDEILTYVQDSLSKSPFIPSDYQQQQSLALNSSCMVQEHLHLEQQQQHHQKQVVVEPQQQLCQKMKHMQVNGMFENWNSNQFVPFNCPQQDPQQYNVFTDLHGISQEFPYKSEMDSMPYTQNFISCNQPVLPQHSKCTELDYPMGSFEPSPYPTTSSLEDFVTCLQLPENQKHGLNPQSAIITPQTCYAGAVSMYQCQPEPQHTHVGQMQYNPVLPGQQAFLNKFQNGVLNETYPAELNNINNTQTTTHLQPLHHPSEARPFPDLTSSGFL
Peroxisome proliferator-activated receptor gamma (Homo sapiens), sequence (P37231 whole entry, looked up): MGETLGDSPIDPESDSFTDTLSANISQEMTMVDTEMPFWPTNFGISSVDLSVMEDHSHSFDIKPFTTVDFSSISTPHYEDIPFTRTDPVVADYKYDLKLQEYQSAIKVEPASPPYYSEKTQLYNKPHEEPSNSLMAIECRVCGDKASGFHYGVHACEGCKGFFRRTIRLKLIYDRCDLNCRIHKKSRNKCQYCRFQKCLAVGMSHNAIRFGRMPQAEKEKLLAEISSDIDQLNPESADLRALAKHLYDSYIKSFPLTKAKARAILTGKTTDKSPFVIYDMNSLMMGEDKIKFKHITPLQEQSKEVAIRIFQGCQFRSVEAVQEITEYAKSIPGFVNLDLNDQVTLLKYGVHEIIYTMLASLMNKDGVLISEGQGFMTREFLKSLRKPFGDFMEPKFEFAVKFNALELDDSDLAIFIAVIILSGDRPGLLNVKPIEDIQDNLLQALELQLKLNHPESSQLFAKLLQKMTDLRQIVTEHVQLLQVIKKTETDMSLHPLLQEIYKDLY
Estrogen receptor (Homo sapiens), sequence (P03372 whole entry, looked up): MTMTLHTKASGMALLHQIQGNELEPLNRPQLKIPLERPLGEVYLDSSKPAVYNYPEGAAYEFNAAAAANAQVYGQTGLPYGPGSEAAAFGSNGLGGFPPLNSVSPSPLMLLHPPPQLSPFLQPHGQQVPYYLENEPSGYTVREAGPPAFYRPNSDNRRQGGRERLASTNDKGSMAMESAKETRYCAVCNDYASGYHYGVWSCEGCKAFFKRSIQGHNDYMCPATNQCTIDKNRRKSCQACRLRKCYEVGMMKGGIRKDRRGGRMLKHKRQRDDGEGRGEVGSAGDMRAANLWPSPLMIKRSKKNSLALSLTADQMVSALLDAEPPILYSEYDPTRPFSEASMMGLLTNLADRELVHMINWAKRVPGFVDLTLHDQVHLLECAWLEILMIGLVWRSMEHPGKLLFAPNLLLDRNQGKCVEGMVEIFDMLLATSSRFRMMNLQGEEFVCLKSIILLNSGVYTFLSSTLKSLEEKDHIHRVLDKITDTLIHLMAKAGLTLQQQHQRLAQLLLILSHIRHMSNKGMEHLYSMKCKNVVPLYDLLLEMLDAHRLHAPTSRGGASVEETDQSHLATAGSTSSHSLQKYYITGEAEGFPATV

Consider `CC(C)c1ccc(C#N)cc1`, for which the Potency result in assay [1], in [2], in [3], in assay [4], in [5] and in assay [6] was “inactive” each time. The Potency entry (in assay [7]; in assay [8]; in assay [9]; in the assay with Aromatase (Homo sapiens); in assay [10]; in [11]) was “inactive” throughout. Further, the Potency entry in assay [12], in [14], in assay [15], in assay [16], in [17] and in assay [18] was “inactive” throughout. In addition, the Potency result in [19] is “inactive”. The call in assay [13] was inactive.

In the case of `Cc1cccc2sc(N)nc12`, the Potency entry in assay [1], in assay [2], in [3], in assay [4], in assay [5] and in assay [6] was “inactive” throughout. The Potency result (in assay [7]; in assay [8]; in assay [9]; with Aromatase (Homo sapiens); in assay [10]; in [12]) was “inactive” in each case. In addition, the Potency entry in assay [15], in assay [17] and in [19] was “inactive” throughout. The Potency in assay [11] was 27.6 µM (active). The call in assay [13] was inactive.

In the case of `O=c1[nH]c2cc(C(F)(F)F)c(N3CCOCC3)cc2n(CP(=O)(O)O)c1=O`, the Potency entry in assay [1], in assay [2], in [3], in assay [4], in assay [5] and in assay [6] was “inactive” each time. For the same compound, the Potency result (in assay [7]; in assay [8]; in [9]; with Aromatase (Homo sapiens); in assay [10]; in assay [11]) was “inactive” throughout. The Potency result in assay [12], in assay [14], in assay [15], in [16], in assay [17] and in [18] was “inactive” throughout. The Potency result in assay [19] was “inactive”. The compound was classed as inactive in assay [13].

As for `O=c1[nH][nH]c(=O)c2cc([N+](=O)[O-])ccc12`, the Potency result in [1], in [2], in [3], in assay [4], in assay [5] and in assay [6] was “inactive” in each case. Besides, the Potency result (in assay [7]; in assay [8]; in assay [9]; with Aromatase (Homo sapiens); in [10]; in assay [11]) was “inactive” throughout. The Potency result in [12], in assay [15], in [16], in assay [17], in assay [18] and in assay [19] was “inactive” in each case. Moreover, the compound was classed as inactive in assay [13].

For `[Cl][Nd]([Cl])[Cl]`, the Potency entry in [1], in assay [2], in assay [3], in assay [4], in [5] and in assay [6] was “inactive” in each case. Also, the Potency entry (in [7]; in assay [8]; in assay [9]; in the assay with Aromatase (Homo sapiens); in [10]; in assay [11]) was “inactive” throughout. For the same compound, the Potency entry in assay [12], in assay [15], in assay [17], in assay [18] and in [19] was “inactive” each time. In addition, the call in assay [13] was inactive.

For `CCC(CO)(CO)[N+](=O)[O-]`, the Potency result in assay [1], in [2], in assay [3], in assay [4], in [5] and in assay [6] was “inactive” each time. Also, the Potency result (in assay [7]; in assay [8]; in [9]; with Aromatase (Homo sapiens); in assay [10]; in [11]) was “inactive” each time. Further, the Potency entry in assay [12], in assay [15], in [16], in [17], in [18] and in assay [19] was “inactive” each time. Besides, the call in assay [13] was inactive.

Regarding `CC(C)(C)NCC(O)COc1cccc2c1C[C@H](O)[C@H](O)C2` (some centres not stated), the Potency entry in assay [1], in assay [2], in assay [3], in assay [4], in [5] and in [6] was “inactive” throughout. In addition, the Potency result (in assay [7]; in [8]; in assay [9]; in the assay with Aromatase (Homo sapiens); in [10]; in [11]) was “inactive” throughout. The Potency result in assay [12], in [15], in assay [16], in assay [17], in assay [18] and in assay [19] was “inactive” in each case. Also, in assay [13], the outcome was inactive.
